Data on 7 compounds can be found in PubChem BioAssay (NCATS).

Records with an inconclusive call do not appear. Entries that show only a call come without a potency. Active and inactive are the calls of the source. Calls follow the shape of the dose curve; as a rule, active = well fitted curve in the direction sought with a large enough effect; inconclusive = small, poorly fitted or top-dose-only effect, or another doubt; inactive = no such curve, though single readings can be large; an effect the other way counts as inactive or inconclusive.

Assay [1] in a line: Inducers of the Endoplasmic Reticulum Stress Response (ERSR) in human glioma: Validation (AID 504836). The essentials: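 Stably transfected U87-MG glioma cells carrying a GRP78-based luciferase sensor; 16 h compound incubation. Luminescence end-point read 10 min after Bright-Glo addition at room temperature.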
Assay [2] addresses ATP-dependent 6-phosphofructokinase (Trypanosoma brucei brucei) (UniProt O15648). Briefly: qHTS Assay to Find Inhibitors of T. brucei phosphofructokinase: hit validation (AID 492961). Also: series mostly up to about 51 µM. The essentials: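 Luminescence from ADP-Glo reports ADP generated as T. brucei PFK (1.25 nM) phosphorylates 0.5 mM fructose-6-phosphate using 0.1 mM ATP. Reactions ran 45 min at room temperature, pH 8.0.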
(In general: qHTS replaces the single test concentration by a dilution series.)

The target of assay [3] is Ubiquitin carboxyl-terminal hydrolase 1 (Homo sapiens) (UniProt O94782). Description: Inhibitors of USP1/UAF1: Pilot qHTS (AID 504865).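 Also: rhodamine fluorescence freed from ubiquitin-rhodamine substrate followed over time; top concentration of the series differs between compounds; nearly all actives have a fitted effect of over 35% in size.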 In a few lines:
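USP1/UAF1 complex at 1 nM preincubated 15 min at room temperature with compound, then Ub-Rho substrate added at 150 nM final. Fluorescence (480/540 nm) read kinetically in 50 mM HEPES pH 7.8, 0.5 mM EDTA, 1 mM TCEP, 0.1 mg/ml BSA, 0.01% Tween-20.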

Chain of Ubiquitin carboxyl-terminal hydrolase 1 (Homo sapiens) (O94782 whole entry, looked up): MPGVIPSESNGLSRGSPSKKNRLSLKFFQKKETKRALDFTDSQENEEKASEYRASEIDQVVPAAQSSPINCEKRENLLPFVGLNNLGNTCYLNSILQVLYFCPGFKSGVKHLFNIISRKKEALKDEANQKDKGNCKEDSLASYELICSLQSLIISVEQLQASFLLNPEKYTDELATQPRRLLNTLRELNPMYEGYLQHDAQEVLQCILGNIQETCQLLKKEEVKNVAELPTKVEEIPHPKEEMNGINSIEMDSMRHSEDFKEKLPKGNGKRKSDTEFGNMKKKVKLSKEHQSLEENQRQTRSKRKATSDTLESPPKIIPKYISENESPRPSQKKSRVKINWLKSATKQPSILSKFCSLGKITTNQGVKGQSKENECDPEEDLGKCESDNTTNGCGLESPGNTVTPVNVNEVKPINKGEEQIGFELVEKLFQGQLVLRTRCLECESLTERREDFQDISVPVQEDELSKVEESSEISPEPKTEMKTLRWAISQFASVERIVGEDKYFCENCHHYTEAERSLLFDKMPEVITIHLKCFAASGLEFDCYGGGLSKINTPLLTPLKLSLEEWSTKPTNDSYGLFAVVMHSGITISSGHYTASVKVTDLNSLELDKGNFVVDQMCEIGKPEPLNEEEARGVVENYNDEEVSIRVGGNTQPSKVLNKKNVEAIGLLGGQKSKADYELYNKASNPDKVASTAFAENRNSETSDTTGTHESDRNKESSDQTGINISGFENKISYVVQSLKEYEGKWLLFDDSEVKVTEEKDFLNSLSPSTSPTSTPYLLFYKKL
Chain of ATP-dependent 6-phosphofructokinase (Trypanosoma brucei brucei) (O15648 whole entry, looked up): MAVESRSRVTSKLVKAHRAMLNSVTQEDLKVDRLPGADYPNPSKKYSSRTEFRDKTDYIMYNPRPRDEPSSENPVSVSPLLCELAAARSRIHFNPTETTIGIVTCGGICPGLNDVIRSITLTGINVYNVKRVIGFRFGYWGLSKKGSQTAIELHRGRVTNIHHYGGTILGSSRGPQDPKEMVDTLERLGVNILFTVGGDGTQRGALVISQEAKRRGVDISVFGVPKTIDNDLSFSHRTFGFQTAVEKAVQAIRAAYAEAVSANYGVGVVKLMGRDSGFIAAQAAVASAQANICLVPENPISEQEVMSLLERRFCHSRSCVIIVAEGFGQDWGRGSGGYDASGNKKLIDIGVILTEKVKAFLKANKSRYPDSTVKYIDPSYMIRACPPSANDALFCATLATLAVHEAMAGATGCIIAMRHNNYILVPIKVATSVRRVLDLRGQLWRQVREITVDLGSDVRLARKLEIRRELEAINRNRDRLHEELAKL

As for `CCn1cc(C(=O)O)c(=O)c2cc3c(cc21)OCO3`, the Potency entry in assay [1] was “inactive”.
Regarding `O=C(O)C(Cl)Cl`, the Potency result in assay [2] and in assay [3] was “inactive” each time.
Turning to `C[N+]1(C)C2CC(OC(=O)[C@H](CO)c3ccccc3)CC1C1OC12` (stereo partly drawn), the Potency result in assay [1] is “inactive”.
With `CCCN1CCO[C@@H]2c3cc(O)ccc3OC[C@@H]21`, the Potency entry in assay [3] is “inactive”.
Regarding `Cc1cccc(C#Cc2ccccc2)n1`, in assay [1], the Potency result was “inactive”.
The same measure, in the same setting: the entry for `CC(C[N+](C)(C)C)OC(N)=O` (stereo not drawn) is “inactive”.
The same measure, in the same setting: in the case of `COc1cc2c(cc1O)CC[C@@H]1[C@@H]2CC[C@]2(C)[C@@H](O)CC[C@@H]12` it was “inactive”.
